Data on 8 compounds can be found in PubChem BioAssay (NCATS).

Inconclusive results are not listed. Calls of active or inactive are those of the source. Unless noted, the call rests on the fitted dose curve; in most records, active means well fitted curve in the direction sought with a large enough effect; inconclusive means small, poorly fitted or top-dose-only effect, or another doubt; inactive means no such curve, though single readings can be large; an effect the other way counts as inactive or inconclusive.

Test [1] in a line: qHTS profiling of the MIPE4 collection as inhibitors of Plasmodium falciparum (DD2) proliferation (AID 743345; call rule not given here). Conditions: P. falciparum Dd2 in erythrocytes, SYBR Green DNA, 72 h; at 28.5 µM (top of the series) unless noted. The method, boiled down:
(§1)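 Erythrocytes infected with P. falciparum (0.3% parasitemia, 2.5% hematocrit) incubated with compounds 72 h at 37 C, 5% CO2. Lysis with saponin/Triton buffer containing SYBR Green I, overnight at room temperature in the dark; DNA fluorescence (485/535 nm) normalised to 0.29 uM artemisinin and DMSO.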

Test [2] can be described thus: qHTS profiling of the MIPE4 collection as inhibitors of Plasmodium falciparum (HB3) proliferation (AID 743347; call rule not given here;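 further: plate controls were DMSO vehicle wells for no effect and artemisinin wells for full effect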). To be noted: P. falciparum HB3 in erythrocytes, SYBR Green DNA, 72 h; at 28.5 µM (top of the series) unless noted. The method, boiled down:
as §1
A general note: Quantitative high-throughput screening tests each substance at several concentrations.

Test [3] in a line: High-throughput drug toxicity screening in the BPDCN cell line Gen2.2 (AID 1224824; call rule not given here;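 further: cells exposed to compounds for 48 h before reading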). To be noted: Gen2.2 BPDCN cells; at 45.8 µM (top of the series) unless noted. The gist of the method:
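CellTiter-Glo luminescence after 48 h compound exposure of Gen2.2 cells; percent activity set with DMSO as 100% and bortezomib (9.2 uM final) as 0%. Cells seeded at 500 per well, RPMI + 10% FBS, 37 °C.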

A short description of test [4]: High-throughput drug toxicity screening in the BPDCN cell line Cal-1 (AID 1224825; call rule not given here). To be noted: Cal-1 BPDCN cell viability, qHTS; at 45.8 µM (top of the series) unless noted. The gist of the method: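 Cal-1 cells, 500 per well in phenol-red-free RPMI with 10% FBS, exposed to compounds for 48 hours at 37C, 5% CO2. Viability read by CellTiter-Glo luminescence; percent activity normalized to DMSO (100%) and 9.2 uM bortezomib final (0%).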

Test [5] can be described thus: qHTS assay for measurement of the activity of small molecule inhibitors on Zika virus induced Caspase-3 activity in human iPSC derived neural progenitor cells (hNPCs) (AID 1224857). Further: % of control where 0% means no effect; nearly all actives have a fitted effect of over 65% in size. The method, boiled down: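 Human iPSC-derived neural progenitor cells pretreated 1 hr with compounds, then infected with Zika virus (2 FFU/cell) for 6 hours at 37 C. Caspase-3/7 measured by Caspase-Glo luminescence; % inhibition calculated from induction scaled to uninfected (0%) and infected (100%) wells.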

Test [6] in a line: qHTS assay for measurement of the activity of small molecule inhibitors on Zika virus induced Caspase-3 activity in human astrocytoma cells (AID 1224859).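 Further: plate controls were ZIKV-infected untreated cells for no effect and uninfected cells for full effect.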 The method, boiled down:
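SNB-19 astrocytoma cells, 250/well, pretreated 1 h with compounds, then Zika virus at 2 FFU/cell for 6 h at 37 C; Caspase-Glo 3/7 luminescence after 30 min; percent inhibition normalised to uninfected and infected controls.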

Test [7] in a line: qHTS Screen of the MIPE 4.0 Collection Against Ewings Sarcoma (RDES) (AID 1259252). Further: nearly all actives have a fitted effect of over 35% in size. Further: potency means the concentration at half of the fitted maximal effect. The gist of the method: (§2)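 Dose series incubated 48 h with cells in RPMI plus 5% FBS, glutamine and penicillin/streptomycin; cell viability then quantified via CellTiter-Glo.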
A short description of test [8]: qHTS Screen of the MIPE 4.0 Collection Against Ewings Sarcoma (TC71) (AID 1259253). Further: nearly all actives have a fitted effect of over 40% in size. Further: potency means the concentration at half of the fitted maximal effect. The gist of the method:
as §2

Test [9] in a line: qHTS Screen of the MIPE 4.0 Collection Against Ewings Sarcoma (EW8) (AID 1259255). Further: nearly all actives have a fitted effect of over 35% in size. Further: potency means the concentration at half of the fitted maximal effect.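 On viability: 100% = DMSO-treated cells and 0% = medium-only wells without cells.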 The gist of the method: as §2
A short description of test [10]: qHTS Screen of the MIPE 4.0 Collection Against Ewings Sarcoma (TC32) (AID 1259256). Further: nearly all actives have a fitted effect of over 45% in size. Further: potency means the concentration at half of the fitted maximal effect. The method, boiled down: as §2
A short description of test [11]: qHTS assay to identify small molecule inhibitors of chordoma cells - UCH-1 (AID 1259355). Further: on the % scale 0 is the no-effect control and ±100 the full control effect; nearly all actives have a fitted effect of over 55% in size. The method, boiled down: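 Cells (800/well) were seeded and left overnight at 37 C, 5% CO2, then treated with drugs at 15 concentrations plus a combination mix of auranofin, camptothecin, doxorubicin, rubitecan and topotecan. Viability after 48hr was read by CellTiter-Glo luminescence.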

A short description of test [12]: qHTS assay to identify small molecule inhibitors of chordoma cells - UCH-2 (AID 1259356). Further: on the % scale 0 is the no-effect control and ±100 the full control effect.
The nature of test [13]: P-glycoprotein substrates identified in KB-3-1 adenocarcinoma cell line, qHTS therapeutic library screen (AID 1346986). Further: nearly all actives have a fitted effect of over 60% in size. Conditions: outcome: dose series up to 44.5 µM unless noted. The gist of the method: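 Compounds were tested in dose-response against KB-3-1 and KB-8-5-11 cells at 37 degree C for 72 h, and viability was measured by luminescence. AC50 values came from curve fitting with class-based activity calls.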

The nature of test [14]: qHTS profiling of the MIPE4 collection as inhibitors of Plasmodium falciparum (DD2) proliferation (Rep 2) (AID 743346; call rule not given here). To be noted: P. falciparum Dd2 in erythrocytes, SYBR Green DNA, 72 h; at 28.5 µM (top of the series) unless noted. The gist of the method:
as §1

A short description of test [15]: Identifying Small Molecule Inhibitors of Pancreatic Cancer Stem Cells (SN12C, Adherent) (AID 1259358).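 Further: cell survival measured after 48 h of compound exposure.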 The gist of the method:
(§3)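 Endpoint: ATP-based luminescence, 48 h drug exposure. Bortezomib at 9.2 uM final as full-kill control; DMSO vehicle as negative control; activity normalized between vehicle and cell-free wells.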

The nature of test [16]: Identifying Small Molecule Inhibitors of Pancreatic Cancer Stem Cells (A278, Adherent) (AID 1259361).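 Further: viability read after 48 h compound exposure; nearly all actives have a fitted effect of over 35% in size.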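 On viability (% of control): 100% = DMSO-treated cells and 0% = cell-free media-only wells.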 The method, boiled down:
as §3

A short description of test [17]: Identifying Small Molecule Inhibitors of Pancreatic Cancer Stem Cells (Panc1, Adherent) (AID 1259362).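 Further: compound exposure lasted 48 h before the viability read; plate controls were DMSO-treated cells for no effect and cell-free media wells for full effect.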 Conditions: Potency: viability. The gist of the method:
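Pre-formed 14-day tumor spheroids or adherent cells dosed and incubated 48 h, 37C, 5% CO2. Viability assessed by CellTiter-Glo.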

As for `CC(C)(C)C(=O)Oc1ccc(S(=O)(=O)Nc2ccccc2C(=O)NCC(=O)O)cc1`, in test [1], the parasite growth remaining, % of DMSO control (lower = more inhibition) was 92.3%. The compound also came in with a growth, % of control in [2] of 67.9%. The cell viability, % of control (lower = more cytotoxic) in test [3] came to 103%. The viability (% of control) in [4] was 96%. Moreover, the Potency entry in test [5], in [6], in [7], in test [8], in test [9] and in test [10] was “inactive” each time. The Potency entry in [11] is “inactive”. Besides, the call in test [12] and in test [13] was inactive.

`O=C1N(c2ccccc2)c2ccccc2C1(Cc1ccncc1)Cc1ccncc1`: the parasite growth remaining, % of DMSO control (lower = more inhibition) in [1] is 86.2%. Besides, the parasite growth, % of control (lower = inhibition) in test [14] turned out to be 120%. The compound further yielded a growth, % of control in test [2] of 106%. Further, the cell viability, % of control (lower = more cytotoxic) in test [3] was determined as 266%. The viability (% of control) in test [4] was 130%. Besides, the Potency entry in [5], in [6], in test [9], in [10] and in test [11] was “inactive” each time. In addition, the Potency in [8] was 16.6 µM (active). Besides, the call in [12] and in [13] was inactive.

`CN(C)C(=N)N=C(N)N` registered a parasite growth remaining, % of DMSO control (lower = more inhibition) in test [1] of 99.4%. In addition, the parasite growth, % of control (lower = inhibition) in [14] was found to be 85.6%. The same compound came in with a growth, % of control in [2] of 110%. Also, the cell viability, % of control (lower = more cytotoxic) in [3] turned out to be 165%. Also, the viability (% of control) in [4] turned out to be 99.5%. Moreover, the Potency result in test [5], in test [6], in [7], in test [8], in test [9] and in test [10] was “inactive” throughout. Also, the Potency entry in test [11], in test [15] and in test [17] was “inactive” in each case. Besides, in test [12], the outcome was inactive. Moreover, the IC50 (viability decrease) result in [16] is “inactive”. For the same compound, in [13], the outcome was “inactive [setting not given]”.

On to `COc1cc2c(c(OC)c1OC)-c1ccc(OC)c(=O)cc1[C@@H](NC(C)=O)CC2`, for which the cell viability, % of control (lower = more cytotoxic) in test [3] amounted to 10.1%. In addition, in [4], the viability (% of control) was determined as 11.2%. The Potency result in test [5], in test [6], in [7], in test [8], in test [9] and in test [10] was “inactive” in each case. The result in test [12] was inactive.

In turn, `CC[C@@]1(O)C(=O)OCc2c1cc1n(c2=O)Cc2cc3c(CN(C)C)c(O)ccc3nc2-1` yielded a parasite growth remaining, % of DMSO control (lower = more inhibition) in test [1] of 16.9%. Besides, in test [14], the parasite growth, % of control (lower = inhibition) stood at 33.7%. Moreover, the growth, % of control in [2] was 21.3%. The cell viability, % of control (lower = more cytotoxic) in [3] was 14.6%. The viability (% of control) in test [4] stood at 3.81%. Moreover, the Potency result in test [5] and in test [6] was “inactive” each time. For the same compound, the figures for the Potency in [7], in test [8] and in [9] were 0.0332 µM (active), 0.0372 µM (active) and 0.0332 µM (active), respectively.

For `Clc1ccc2c(c1)C(N1CCNCC1)=Nc1ccccc1O2`, the parasite growth remaining, % of DMSO control (lower = more inhibition) in test [1] is 28.9%. Besides, the parasite growth, % of control (lower = inhibition) in test [14] was 27.9%. Also, in [2], the growth, % of control came out at 67.9%. Besides, in test [3], the cell viability, % of control (lower = more cytotoxic) is 72.6%. Moreover, in test [4], the viability (% of control) was 102%. Moreover, the Potency result in [5] and in test [6] was “inactive” each time. Besides, the Potency was 10.5 µM (active) in [7], 16.6 µM (active) in test [8], 16.6 µM (active) in test [9] and 18.7 µM (active) in test [10]. Also, the outcome in test [12] was inactive.

For `Cn1c(=O)c2c(ncn2C)n(C)c1=O`, the parasite growth remaining, % of DMSO control (lower = more inhibition) in test [1] amounted to 96.6%. For the same compound, the growth, % of control in [2] stood at 103%. For the same compound, the cell viability, % of control (lower = more cytotoxic) in test [3] is 150%. Also, in test [4], the viability (% of control) came to 116%. The Potency result in test [5], in [6], in test [7], in test [9] and in test [10] was “inactive” throughout. Further, in test [12], the outcome was inactive.

As for `O=c1c(O)c(-c2ccc(O)c(O)c2)oc2cc(O)cc(O)c12`, in test [14], the parasite growth, % of control (lower = inhibition) turned out to be 9.46%. The same compound returned a growth, % of control in test [2] of 11.6%. The cell viability, % of control (lower = more cytotoxic) in test [3] is 108%. For the same compound, in test [4], the viability (% of control) worked out at 34.4%. Besides, the Potency result in [5], in test [6] and in test [11] was “inactive” throughout. Moreover, the Potency in [8] was 18.7 µM (active); in test [9], 13.2 µM (active); in [10], 20.9 µM (active). In addition, the outcome in [12] was inactive. Also, the IC50 (viability decrease) in test [16] was 29.6 µM (active).
